The record followed here is PubChem BioAssay (NCATS).

Assay [1] in a line: P-glycoprotein substrates identified in KB-3-1 adenocarcinoma cell line, qHTS therapeutic library screen (AID 1346986). Further: nearly all actives have a fitted effect of over 60% in size.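 Further: potency is for cytotoxicity meaning loss of cell viability.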 The method in brief:
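In 1536-well format, 500 cells/well received pinned compound titrations and were incubated 72 h, 5% CO2. Viability was read by CellTiter-Glo; cytotoxic if AC50 < 10 uM and efficacy >50%.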

A short description of assay [2]: P-glycoprotein substrates identified in KB-8-5-11 adenocarcinoma cell line, qHTS therapeutic library screen (AID 1346987). Further: nearly all actives have a fitted effect of over 65% in size. Summed up: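 Compounds are pinned in dose-response onto KB-8-5-11 cells (500 cells/well, colchicine-free medium) and left 72 h at 37 degree C. CellTiter-Glo luminescence then yields AC50 values.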

Where “and” joins values, the source holds several entries; their conditions need not be identical. Equal entries are not always repeated. Results filed as inconclusive are left out. Calls of active or inactive are those of the source. The call rests on the fitted dose curve; in most records, active means well fitted curve in the direction sought with a large enough effect; inconclusive means small, poorly fitted or top-dose-only effect, or another doubt; inactive means no such curve, though single readings can be large; an effect the other way counts as inactive or inconclusive.
Potency means the concentration at half of the fitted maximal effect.

For the molecule `CC1(C)CC[C@]2(C(=O)O[C@@H]3O[C@H](CO)[C@@H](O)[C@H](O)[C@H]3O)CC[C@]3(C)C(=CCC4[C@@]5(C)CC[C@H](O[C@@H]6O[C@H](C(=O)O)[C@H](O)[C@H](O)[C@H]6O)C(C)(C)C5CC[C@]43C)[C@@H]2C1` (some centres not stated), the Potency result in assay [1] and in assay [2] was “inactive” throughout.

Consider `Nc1nc2c(nc(Br)n2[C@@H]2O[C@@H]3COP(=O)(O)O[C@H]3[C@H]2O)c(=O)[nH]1`, for which the Potency result in assay [1] and in assay [2] was “inactive” each time.

Consider `COc1ccc(NC(=O)C2C[C@H](C)CC[C@H]2C(C)C)cc1` (some centres not stated), for which the Potency result in assay [1] and in assay [2] was “inactive” each time.

For `C=C1C(=O)O[C@@H]2/C=C(\C)CC/C=C(/C=O)[C@H](OC)[C@@H](OC(=O)C(C)C)[C@@H]12`, the Potency entry in assay [1] and in assay [2] was “inactive” each time.

Turning to `CCC(C)/C=C(C)/C=C/C1=CC2=C(Cl)C(=O)C(C)(OC(C)=O)C(=O)C2(O)C(OC)O1` (configuration not stated), the Potency entry in assay [1] and in assay [2] was “inactive” in each case.

`COc1cc(O)cc(/C=C/c2cccc(O)c2)c1`: the Potency result in assay [1] and in assay [2] was “inactive” each time.

On to `C=CCCN1CCC2(CC1)CN(C(=O)c1c(F)cccc1F)c1ccc(Cl)cc12`, for which the Potency result in assay [1] and in assay [2] was “inactive” each time.

Turning to `C=C1C(=O)OC2CC(C)C(CCC(C)O)=CCC12` (configuration not stated), the Potency result in assay [1] and in assay [2] was “inactive” throughout.

On to `C=CC(=O)N1CC(N2CCN(C(=O)CNc3cc(C4CC4)c(Cl)cc3O)CC2)C1`, for which the Potency entry in assay [1] and in assay [2] was “inactive” each time.

On to `CC1(C)CC[C@]2(C(=O)O)[C@H](O)C[C@]3(C)C(=CCC4[C@@]5(C)CC[C@H](O[C@@H]6O[C@H](CO[C@@H]7OC[C@H](O)[C@H](O)[C@H]7O[C@@H]7OC[C@H](O)[C@H](O)[C@H]7O)[C@@H](O)[C@H](O)[C@H]6O)C(C)(C)C5CC[C@]43C)[C@@H]2C1` (some centres not stated), for which the outcome in assay [1] and in assay [2] was “inactive [at 9.29 µM]” each time.

Regarding `COc1cc(F)c(C(C)C)cc1-c1ccc(C(F)(F)F)cc1CN1C(=O)OC(c2cc(C(F)(F)F)cc(C(F)(F)F)c2)C1C` (configuration not stated), the Potency result in assay [1] and in assay [2] was “inactive” in each case.

For `C=C1C(=O)OC2/C=C(\CO)CC/C=C(\C=O)C(O)C(OC(=O)C(C)CC)C12` (configuration not stated), the Potency result in assay [1] and in assay [2] was “inactive” in each case.

In the case of `COc1cc(O)c2c(c1)/C=C/C[C@H](O)[C@H](O)C(=O)/C=C\C[C@H](C)OC2=O`, the Potency in assay [1] is 6.51 µM (active); in assay [2] it was 9.2 µM (active) and 8.2 µM (active).

On to `C=C[C@]1(C)C[C@H](O)[C@H]2C(=C)C(=O)O[C@@H]2[C@H]1C(=C)CO`, for which the Potency entry in assay [1] and in assay [2] was “inactive” throughout.

As for `CC#CC(=O)Nc1ccc2ncnc(Nc3cccc(Br)c3)c2c1`, the values for the Potency in assay [1] and in assay [2] were 10.3 µM (active) and 11.6 µM (active), respectively.

On to `COC(CCc1ccc(O)cc1)CC(=O)CCc1ccc(O)cc1` (configuration not stated), for which the Potency result in assay [1] and in assay [2] was “inactive” each time.

With `O=C([C@@H](Cc1cccc(C(F)(F)F)c1)NS(=O)(=O)c1cc(F)c2c(c1)CCNC2)N1CCCC1`, the Potency entry in assay [1] and in assay [2] was “inactive” throughout.

With `CC(C)(CO)c1cc2cc(NC(=O)C3(c4ccc5c(c4)OC(F)(F)O5)CC3)c(F)cc2n1CC(O)CO` (configuration not stated), the Potency entry in assay [1] and in assay [2] was “inactive” in each case.

Regarding `CC(=O)c1c(C)cc2cccc(O)c2c1O[C@@H]1O[C@H](CO)[C@@H](O)[C@H](O)[C@H]1O`, the Potency entry in assay [1] and in assay [2] was “inactive” throughout.

In the case of `COC1CC(O[C@H]2CC[C@]3(C)C4CC[C@@]5(C)C(=O)[C@]4(CC[C@@H]3C2)CC[C@@H]5C2=CC(=O)OC2)OC(C)C1OC1OC(COC2OC(CO)C(O)C(O)C2O)C(O)C(O)C1O` (some centres not stated), the Potency in assay [1] is 3.48 µM (active); in assay [2], 2.19 µM (active).

In the case of `COc1cccc(OCCCN)c1-c1cc(Nc2cnc(C#N)cn2)n[nH]1`, the Potency was 0.146 µM (active) in assay [1] and 1.3 µM (active) in assay [2].

`CC(C)C[C@@H](N)C(=O)N[C@H]1C(=O)N[C@@H](CC(N)=O)C(=O)N[C@H]2C(=O)N[C@H]3C(=O)N[C@H](C(=O)N[C@H](C(=O)O)c4cc(O)cc(O)c4-c4cc3ccc4O)[C@H](O)c3ccc(c(Cl)c3)Oc3cc2cc(c3O[C@@H]2O[C@H](CO)[C@@H](O)[C@H](O)[C@H]2O[C@H]2C[C@](C)(N)[C@H](O)[C@H](C)O2)Oc2ccc(cc2Cl)[C@H]1O`: the Potency entry in assay [1] and in assay [2] was “inactive” in each case.

On to `C=C(COC(=O)C(O)C(O)CN)C12OC1C1(C)C(=CC2=O)C(O)C(O)CC1C` (configuration not stated), for which the Potency entry in assay [1] and in assay [2] was “inactive” throughout.

As to `Nc1nc(Nc2ccc3c(c2)CCC(N2CCCC2)CC3)nn1-c1cc2c(nn1)-c1ccccc1CCC2` (configuration not stated), the Potency in assay [1] was 11.6 µM (active); in assay [2], 14.6 µM (active).

`O=c1cc(N2CCN(c3cccc(C(F)(F)F)c3)CC2)[nH]c(=O)n1C1CCCCC1`: the Potency entry in assay [1] and in assay [2] was “inactive” throughout.

As to `CC(=O)O[C@H]1CC[C@]2(C)[C@H]3CC[C@]4(C)Oc5oc(C)cc(=O)c5C[C@H]4[C@]3(C)CC[C@H]2C1(C)C`, the Potency result in assay [1] and in assay [2] was “inactive” each time.
